Rows were chosen to be rich in hits. Some 8% of all compounds tested hit in one or more screens of this group.
HT1080 IDH1KD tx: toxicity to HT-1080 IDH1 knockdown cells (counter line) | 360,000 compounds, 2% hits | HT-1080 IDH1 knockdown viability, ATP luminescence, 48 h | Potency, µM (titrated, usually from 46.1 µM), for inactives: at the top dose activity, negative = toxicity, usual class: cytotoxic;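 further: 0% = DMSO wells and -100% = cell-free medium wells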
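Viability of IDH1-knockdown HT-1080 fibrosarcoma cells was assessed by CellTiter-Glo after 48 h at 37 °C with titrated compound; concentration-effect curves were classified by fit quality and response size.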
KB-V1 MDR tox: KB-V1 MDR subline cytotoxicity. Potency, µM (top dose mostly 46.1 µM), hits mostly cytotoxic. 400,000 compounds, 3.4% hits. AID 1347076. KB-V1 MDR cells viability, CellTiter-Glo, 72 h; further: on the % scale 0 is the no-effect control and ±100 the full control effect; nearly all actives have a fitted effect of over 60% in size
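Cytotoxicity toward P-gp-expressing KB-V1 cells was determined as loss of CellTiter-Glo luminescence after 72 h at 37 degrees C. Compounds were tested in quantitative HTS format across a concentration range, with curves fitted to normalized data.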
SW480 rerep: induces DNA re-replication in SW480 colon adenocarcinoma cells. SW480 DNA re-replication, Hoechst DNA content imaging, 48 h. Potency, µM (series often up to 46.1 µM), for inactives: top-dose re-replication activation, hits mostly activators. 340,000 compounds, 1.8% hits. AID 624297; further: % of control where 0% means no effect; nearly all actives have a fitted effect of over 55% in size
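First, 250 cells per well were seeded. Next, compound or vehicle (23 nL) was pinned in, plates sat 48 hr at 37 C. Finally Hoechst was added for 40 min before fluorescence scanning.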
HT1080NT lethal: kills 2HG-producing HT-1080-NT fibrosarcoma cells; HT-1080-NT fibrosarcoma viability, CellTiter-Glo ATP luminescence, 48 h; Potency, µM (titrated, usually from 46.1 µM), for the others: at the highest dose activity, negative = less viability, most hits filed as cytotoxic; 360,000 compounds, 1.6% hits; AID 686970;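 further: NT is the 2HG producing partner of a matched IDH1 knockdown line; 0% = DMSO-treated cells and -100% = media-only wells without cells; nearly all actives have a fitted effect of over 55% in size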
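Fibrosarcoma NT cells, 750 per well in 5% FBS RPMI, were exposed to compound for 48 hours. Viability: CellTiter-Glo luminescence.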
MCF10A rerep: inducers of DNA re-replication in MCF 10A breast cells; MCF 10A DNA re-replication, Hoechst nuclear intensity, 48 h; Potency, µM (doses to about 46.1 µM), without a hit: at the highest dose activity, positive = re-replication, most hits filed as activators; 350,000 compounds, 2.9% hits; AID 624296; further: % of control where 0% means no effect; nearly all actives have a fitted effect of over 50% in size
KB-3-1 tox: kills parental KB-3-1 adenocarcinoma cells | 400,000 compounds, 1.4% hits | Potency, µM (series often up to 46.1 µM), hits mostly cytotoxic | KB-3-1 viability, CellTiter-Glo ATP luminescence, 72 h; further: on the % scale 0 is the no-effect control and ±100 the full control effect; nearly all actives have a fitted effect of over 60% in size
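Using CellTiter-Glo luminescence, growth of non-resistant KB-3-1 adenocarcinoma cells is assessed 72 h after pin-tool compound addition at 37 °C. Normalized responses across the concentration series yield fitted curves.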
Active calls of the source: *; i = inactive; ? = inconclusive; nt = no result shown; ! = not active in a repeat; [ ] = dose if it differs, or a comment. The call rests on the fitted dose curve; in most records, active means well fitted curve in the direction sought with a large enough effect; inconclusive means small, poorly fitted or top-dose-only effect, or another doubt; inactive means no such curve, though single readings can be large; an effect the other way counts as inactive or inconclusive. Potency means the concentration at half of the fitted maximal effect.

SMILES	HT1080 IDH1KD tx	KB-V1 MDR tox	SW480 rerep	HT1080NT lethal	MCF10A rerep	KB-3-1 tox
CCOC(=O)c1c(NC(=O)C(C)Sc2cn(CCNC(=O)c3c(F)cccc3F)c3ccccc23)sc2c1CCC2 (centres undefined)	nt	i	nt	nt	nt	i
CC(C)(C)NC(=O)NC(=O)CN1CCN(c2ccc(O)cc2)CC1	-3%	?	3%	-5%	27%	21µM*
CCCCOc1ccc(CONS(=O)(=O)c2ccc(NC(C)=O)cc2)cc1Cl	-6%	15µM*	-1%	-6%	21µM*	i
COC(=O)[C@@]12C[C@@H](CC(=O)NCc3ccc(C)o3)C(=O)N(Cc3ccc4c(c3)OCO4)C1=CCC(C)(C)C2	?	?	nt	?	nt	i
CCc1nnc(NC(=O)C(=O)c2cc(C)n(-c3ccccc3)c2C)s1	nt	i	nt	nt	nt	i
CCOC(=O)C1=C(C)N=c2s/c(=C\c3ccc(OCC(=O)O)cc3)c(=O)n2C1c1ccc(OC(C)C)cc1 (centres undefined)	-21%	?	-40%	-22%	15µM*	i
CCOC(=O)C[C@H]1c2ccccc2S(=O)(=O)N1Cc1cc(OC)c(OC)c(OC)c1	-2%	?	-6%	-2%	-1%	i
Cc1ccccc1NC(=O)CSc1nc2ccc(NC(=O)c3ccccc3)cc2s1	nt	i	nt	nt	nt	i
COc1ccc(/C=N/N=C2\SC(CC(=O)O)C(=O)N2c2ccccc2)cc1 (centres undefined)	18%	i	1%	22%	13%	i
COc1ccc2nc(Nc3nc(CSc4nc5ccccc5[nH]4)cc(=O)[nH]3)nc(C)c2c1	?	?	?	?	3.7µM*	?
Cc1c(NC(=O)c2ccc(COc3ccc4ccccc4c3)o2)c(=O)n(-c2ccccc2)n1C	2%	7.3µM*	-1%	0%	-2%	21µM*
CCOc1ccc(-c2cc3nc(C4CCN(C(=O)OC(C)(C)C)CC4)c(C(=O)Nc4ccc(C)cc4C)cn3n2)cc1	nt	i	nt	nt	nt	i
CCOC(=O)c1c(C)[nH]c(C)c1S(=O)(=O)N1CCCC(C(=O)N2CCN(c3cc(C)ccc3C)CC2)C1 (centres undefined)	nt	i	nt	nt	nt	i
O=C(c1cccc(Cl)c1Cl)N(Cc1ccco1)Cc1cccs1	nt	i	nt	nt	nt	i
Cc1ccc(NC(=O)C2CCN(S(C)(=O)=O)CC2)c(C)c1	-7%	i	-42%	-9%	4.1µM*	i
CCOC(=O)[C@]12CCC=C1N(Cc1cccc3ccccc13)C(=O)[C@H](CC(=O)NCCc1ccccc1OC)C2	-15%	15µM*	nt	-23%	nt	?
Cc1ccc(S(=O)(=O)N2C[C@H]3N(C(=O)OC(C)C)N(C(=O)OC(C)C)C[C@H](OC(=O)NCC4CCCCC4)[C@@]3(O)C2)cc1	?	?	nt	21µM*	nt	?
CC1(C)COC(/C=C/c2ccc([N+](=O)[O-])cc2)=N1	23µM*	21µM*	16µM*	?	16µM*	?
O=C(NCc1ccccc1)c1cc(-c2cccc(O)c2)on1	0%	i	6.5µM*	-6%	?	i
CCOC(=O)C1=C(CS(=O)(=O)c2ccc(C(C)(C)C)cc2)NC(=O)NC1c1cccc(OC)c1 (centres undefined)	nt	i	nt	nt	nt	i
CCN(CC)S(=O)(=O)c1ccc2c(c1)c(=O)c(C(=O)N1CCN(c3ccc(OC)cc3)CC1)cn2C	nt	i	nt	nt	nt	i
COc1cc(OC)cc(-c2c(-c3cccs3)c3cc(-c4ccc(C(N)=O)cc4)ccc3n2C)c1	9%	i	?	10%	16µM*	?
O=C(/C=C/c1ccc(Cl)cc1Cl)c1ccc[nH]1	-15%	i	?	?	117%	i
O=C(O)/C=C/c1cn(-c2ccccc2)nc1-c1ccc2c(c1)OCCO2	-10%	i	0%	-6%	0%	i
S=C(Nc1ccccc1)N1CCn2c1nc1ccccc12	?	i	?	1.4µM*	-10%	i
SMILES	HT1080 IDH1KD tx	KB-V1 MDR tox	SW480 rerep	HT1080NT lethal	MCF10A rerep	KB-3-1 tox
Cc1onc(-c2ccccc2Cl)c1C(=O)N[C@H]1C(=O)N2[C@H]1SC(C)(C)[C@H]2C(=O)O	nt	nt	-6%[20.6 µM]	nt	-1%[20.6 µM]	nt
COc1ccc(OCc2n(CC(=O)OC3CC(C)CCC3C(C)C)c3ccccc3[n+]2C)cc1 (centres undefined)	5.8µM*	?	26%	5.8µM*	?	13µM*
O=[N+]([O-])c1ccc(/C=N/NC(=S)Nc2ccccc2F)o1	15%	i	13%	29%	-10%	i
COc1ccc(NS(=O)(=O)c2cc(NC(=O)c3cnc(C)cn3)ccc2N2CCCC2)cc1	0%	4.6µM*	79%	-19%	17%	i
C/C(=N\NC(=O)c1ccc(O)cc1)c1ccc(N2CCOCC2)cc1	-11%	i	-6%	1%	4%	i
CCOC(=O)c1c(NC(=O)c2cc(=O)c3ccc(C)cc3o2)sc(C)c1C	nt	i	nt	nt	nt	i
CN1CC2=Cc3ccccc3OC23Oc2ccccc2C=C3C1	?	?	?	16µM*	?	?
Nc1c(C(=O)N/N=C/c2cccnc2)oc2nc(-c3ccccc3)cc(-c3ccco3)c12	-25%	i	?	-5%	18µM*	i
COc1cc(OC)c2c(-c3cccc(-c4ccc(CO)cc4)c3)cc(=O)oc2c1	0.52µM*	2.6µM*	0.73µM*	?	?	?
CCCCCCCCN1[C@@H](CC(=O)OCC)c2cc(F)ccc2S1(=O)=O	-5%	15µM*!	?	0%	27%	?
Fc1ccc(CN2CCN3CCCC3C2C2CCCCC2)cc1F (centres undefined)	?	i	?	-28%	21µM*	i
CCCCOc1cc(C(=O)NCCN(CC)CC)c2ccccc2n1	?	?	-49%	?	12µM*!	i
CCN(C[C@H]1N[C@@](Cc2ccccc2)(C(=O)OC)[C@H]2C(=O)N(C)C(=O)[C@@H]12)C(=O)c1ccc(F)cc1	19%	i	-2%[9.22 µM]	21%	0.82µM*	i
COc1cccc(Cn2c(=O)n(-c3ccccc3C)c(=O)c3c2c2cc(C)ccc2n3C)c1	nt	i	nt	nt	nt	?
COc1cc2c(c(OC)c1OC)-c1ccc(SC)c(=O)cc1C(NC(=O)C(F)(F)F)CC2 (centres undefined)	0.0065µM*	0.13µM*	0.021µM*	0.0092µM*	?	0.052µM*
COc1ccc(-n2nc(C(=O)Nc3ccc4c(c3)OCO4)c3c4ccccc4n(C)c3c2=O)cc1	11%	i	-2%	13%	2%	i
Cc1cc(C)cc(NC(=O)CSc2nc3nc(C)cc(C)n3n2)c1	1%	18µM*	-1%	-2%	6%	i
CCCCn1c(=N)c(C(=O)NC2CCCCC2)cc2c(=O)n3cccc(C)c3nc21	nt	i	nt	nt	nt	i
COc1cc(/C=N/Nc2nc(N3CCCC3)nc(N3CCCC3)n2)ccc1O	-6%	i	-3%	-16%	?	i
COc1cc(OC)c2c(-c3cccc(-c4cccc(C)c4)c3)cc(=O)oc2c1	5.8µM*	i	?	?	?	i
CCn1c2ccccc2c2cc(/C=N/NC(=O)c3cccc(C)c3)ccc21	?	5.8µM*	?	-4%	5.8µM*	?

Source: PubChem
